Measured values: publication PMC5540273 (PLoS ONE, 2017)

What follows are molecules tested on CLK4. Settings: concentration: 1 μM, replicates: in singlicate; n = 1.
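Further: KINOMEscan kinase panel screen.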

Row | Structure (SMILES) | %Inh
1 | COc1cc2ncn(-c3cc(OCC4CCCO4)c(C(N)=O)s3)c2cc1OC (stereo not shown) [GSK204607] | 18%
2 | C[C@@H]1CCCCN1c1cc(-c2ccc3c(N)n[nH]c3c2)nc(N)n1 [GSK2258759] | 13%
3 | COc1ccc(C2=C(Nc3cccc(C(=O)O)c3)C(=O)NC2=O)cc1 [SB-390765] | 4%
4 | CCCc1ccc(S(=O)(=O)NC2CCN(c3ccnc(Nc4ccc(F)cc4)n3)C2)cc1 (stereo not shown) [GSK1379715] | 0%
5 | O=C(Nc1ccccc1)Nc1cccc(Oc2ccc3nccn3n2)c1 | 0%
6 | Cn1ccc2ncnc(Oc3ccc(Nc4nc5ccccc5[nH]4)cc3)c21 | 0%
7 | Cc1cccc(-c2cc(Nc3ccncc3)c3ccccc3n2)n1 [GSK223675] | 5%
8 | Cc1ccc(NC(=O)Nc2cccc(Cl)c2)cc1-c1ccc(C(=O)Nc2ccncc2)cc1 [GSK1398468] | 5%
9 | COc1ccc(CNC(=O)NC2CCN(c3ccnc(Nc4cc(OC)c(OC)c(OC)c4)n3)C2)cc1 (stereo not shown) [GSK1379748] | 0%
10 | O=S(=O)(c1ccc(-c2ccnc3[nH]ccc23)cc1)N1CCCC1 [GSK846226] | 41%
11 | COc1ccccc1-c1ccc2c(NC(=O)C3CC3)n[nH]c2n1 [SB-711239] | 33%
12 | Cl.O=C(Nc1cccc(-c2nn3ncccc3c2-c2ccnc(Nc3cccnc3)n2)c1)c1c(F)cccc1F [GSK312879] | 12%
13 | O=C(Nc1n[nH]c2nc(-c3nccs3)c(Br)cc12)C1CCCC1 [SB-742609] | 0%
14 | COc1cc(Nc2nccc(N3CCC(NC(=O)Nc4cc(C)ccc4C)C3)n2)cc(OC)c1OC (stereo not shown) [GSK1379762] | 29%
15 | CC(=O)Nc1nc2cnc(Nc3cc(NC(=O)c4cccc(CCC#N)c4)ccc3C)nc2s1 | 12%
16 | Cc1cc(N2Cc3ccccc3C2)nc(Nc2ccc(S(=O)(=O)N3CCOCC3)cc2)n1.Cl [GSK1669917] | 11%
17 | Cc1cccc(-c2nc(C)cc(Nc3ccncc3)n2)n1 [GSK257997] | 9%

Row | Structure (SMILES) | %Inh
18 | O=c1cc(N2CCOCC2)nc2n(Cc3cccc(Cl)c3Cl)ccn12 [GSK2286295] | 51%
19 | Cc1cc(-c2ccc3c(c2)CC[C@@H](N[C@@H](C)c2ccccc2)C3)cnc1N.Cl [GW412617] | 10%
20 | COc1ccccc1CNC(=O)c1cc(C(=O)c2ccccc2C)c[nH]1 [GSK364507] | 9%
21 | Cc1cccc(-c2nc(Nc3cccc(C(N)=O)c3)c3ccccc3n2)n1 [GW876019] | 0%
22 | Cc1csc(-c2nc(Nc3ccncc3)c3ccccc3n2)n1 [GW869640] | 8%
23 | CS(=O)(=O)c1ccc(-c2nc3n(c2-c2ccncc2)CCC3)cc1 [SKF-105942] | 0%
24 | Nc1ncnc2[nH]c(-c3ccccc3)nc12 [AH5015] | 71%
25 | Cc1cccc(-c2nc(Nc3ccncc3)c3ccccc3n2)n1 [GW855857] | 0%
26 | COC(=O)c1c(-c2ccccc2)c2cc(OC)ccc2c(=O)n1Cc1ccccc1 | 5%
27 | Cc1c(Cn2ccn3c(=O)cc(N4CCOCC4)nc23)cccc1C(F)(F)F [GSK2289044] | 33%
28 | COc1ccc(Nc2nccc(-c3cccc(NC(=O)c4cc5cc(F)ccc5[nH]4)c3)n2)cc1 [GSK1229782] | 28%
29 | O=C(O)COc1ncnc2cc(-c3ccc4[nH]ncc4c3)sc12 | 79%
30 | Cc1ccc(-c2cc(-c3c[nH]nc3-c3ccccn3)ccn2)cc1 [GW684088] | 38%
31 | Cc1c(O)cccc1Nc1ccnc2ccc(C(F)(F)F)cc12.Cl [GW466413] | 38%
32 | CS(=O)(=O)c1ccc(-c2c(-c3ncn[nH]3)sc(N3CCOCC3)c2C#N)cc1 | 0%
33 | Fc1cccc(COc2nnc(-c3ccc4c(c3)CCO4)o2)c1 | 53%
34 | COc1cc2ncnc(Nc3ccc4nc(-c5ccccc5)[nH]c4c3)c2cc1OC.Cl [GW282450] | 3%
